We go through 17 molecules from PubChem BioAssay.

This assay concerns the target Pantothenate synthetase (Mycobacterium tuberculosis (strain ATCC 25618 / H37Rv)) (UniProt P9WIL5). Put plainly: Coupled enzyme confirmation of inhibitors against recombinant Mtb PanC (AID 375).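 Further: 0% = full reaction with vehicle and 100% = no enzyme background.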 The settings on record: coupled enzyme assay; at 10 µM, active compounds read high.

Active and inactive are the calls of the source. How the calls were made is not given here.

Pantothenate synthetase (Mycobacterium tuberculosis (strain ATCC 25618 / H37Rv)), sequence (P9WIL5 whole entry, looked up): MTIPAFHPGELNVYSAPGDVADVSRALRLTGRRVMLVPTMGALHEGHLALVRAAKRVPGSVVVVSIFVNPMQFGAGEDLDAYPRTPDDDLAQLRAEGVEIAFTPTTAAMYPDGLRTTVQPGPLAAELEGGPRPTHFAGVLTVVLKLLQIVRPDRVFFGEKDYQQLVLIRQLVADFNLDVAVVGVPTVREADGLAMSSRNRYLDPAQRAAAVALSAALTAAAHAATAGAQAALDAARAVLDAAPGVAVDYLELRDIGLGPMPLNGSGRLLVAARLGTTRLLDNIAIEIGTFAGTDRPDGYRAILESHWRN

As for `O=C(c1ccc(=O)[nH]c1)N(Cc1ccco1)C1(C(=O)NC2CCCC2)CCCCC1`, the inhibition is 0% (inactive). Take `COC(=O)c1ccc(CNC(=O)CSc2nc3sc(C)c(C)c3c(=O)n2C)o1`: the inhibition was 0% (inactive). With `O=C(Nc1ccc(OC(=O)c2ccco2)cc1)c1ccco1` the figure was 7% (inactive); with `COC(=O)c1[nH]c2cc(OC)ccc2c1NC(=O)CN1CCOCC1`, 0% (inactive); with `O=C(OCN1C(=O)c2ccccc2C1=O)c1ccc2c(=O)n3c(nc2c1)CCC3`, 0% (inactive). With `Cc1nc(SCC(=O)Nc2ccccc2C(F)(F)F)c2c(=O)n(C)c(=O)n(C)c2n1`, the inhibition was 4% (inactive). Turning to `COc1ccccc1Oc1ccc(S(=O)(=O)N2CCOCC2)cc1S(=O)(=O)N1CCOCC1`, the inhibition is 0% (inactive). As to `O=C1CNCc2[nH]c3ccccc3c2N1c1ccccc1`, the inhibition is 0% (inactive). Consider `Cc1ccc(N=Cc2ccc(O)cc2O)cc1F`, for which the inhibition was 0% (inactive).

For the molecule `CC(=O)Nc1sc2c(c1CN1CCN(c3ccccn3)CC1)CCCC2`, the inhibition was 2% (inactive). In the case of `Cc1ccnc(NC(=O)C2CCC(CNc3c(N4CCCC4)c(=O)c3=O)CC2)c1` (configuration not stated) it was 0% (inactive); in that of `COc1ccc(NC(=O)CSc2nc3c(c(=O)n2-c2ccc(F)cc2)SCC3)c(OC)c1`, 0% (inactive). On to `O=C(Nc1cccc(-c2nnc(-c3ccccc3)o2)c1)C1CCCCC1`, for which the inhibition is 0% (inactive). `C=CCn1c(COc2ccccc2F)nnc1SCC(=O)N1CC(=O)Nc2ccccc21`: the inhibition was 1% (inactive). In the case of `CCCn1c(=O)c(C(=O)NCc2ccccn2)c(O)c2ccccc21`, the inhibition is 0% (inactive).

Turning to `COc1cccc(CNC(=O)C2CCN(C(=O)N(C)C)CC2)c1`, the inhibition is 2% (inactive). Turning to `COc1ccc(OC)c(S(=O)(=O)N2c3ccccc3CC2C)c1` (configuration not stated), the inhibition was 0% (inactive).
